This is a sample that favours compounds with a hit; in the whole collection about 11% have one here.
Luciferase inh – blocks purified firefly luciferase enzyme activity | 2.5% of 76,000 active | P08659 | Potency, µM (highest dose often 115 µM), most hits filed as inhibitors | purified P. pyralis luciferase, luminescence, biochemical; further: nearly all actives have a fitted effect of over 65% in size
Target sequence (P08659 whole entry, looked up): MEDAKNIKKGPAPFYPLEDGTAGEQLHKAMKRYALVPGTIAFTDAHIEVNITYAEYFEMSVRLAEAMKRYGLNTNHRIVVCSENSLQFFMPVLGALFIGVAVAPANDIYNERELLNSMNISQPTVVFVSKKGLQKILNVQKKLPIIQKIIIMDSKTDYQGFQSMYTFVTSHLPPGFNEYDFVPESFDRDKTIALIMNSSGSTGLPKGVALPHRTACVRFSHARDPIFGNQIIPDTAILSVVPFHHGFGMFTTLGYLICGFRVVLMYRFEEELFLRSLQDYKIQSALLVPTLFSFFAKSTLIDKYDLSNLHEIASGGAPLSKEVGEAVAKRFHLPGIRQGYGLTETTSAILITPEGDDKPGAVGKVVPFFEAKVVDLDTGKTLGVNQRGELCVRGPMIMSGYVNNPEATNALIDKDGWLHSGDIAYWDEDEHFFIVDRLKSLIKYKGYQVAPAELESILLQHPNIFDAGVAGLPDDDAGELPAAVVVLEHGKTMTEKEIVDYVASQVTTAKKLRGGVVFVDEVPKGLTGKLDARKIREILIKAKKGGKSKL
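Inhibitors were tested against purified firefly luciferase in a biochemical, low-substrate format (both substrates at 10uM) and luminescence measured with a CCD imager.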
hNpr1 antagonist – blocks ANP-stimulated signaling of human Npr1 receptor; Potency, µM (doses to about 46.3 µM), inactives show at the highest dose activity change, negative = inhibition, hits mostly inhibitors; HEK293 hNpr1 GloSensor cGMP, ANP-stimulated luminescence; P16066; 1.6% of 76,000 active; calls by dose curve; further: nearly all actives have a fitted effect of over 60% in size
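Compound pre-incubated 30 min at room temperature on GloSensor-loaded HEK293 cells stably carrying hNpr1 and the pGS-40F cGMP biosensor. Stimulation uses hNppA at 0.1 nM final; luminescence is taken at baseline and 20 min post-agonist.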
HEK293 tox – kills HEK 293 cells; Potency, µM (top dose mostly 115 µM), inactives show top-dose activity change, negative = cytotoxicity, hits mostly inhibitors; 6.6% of 94,000 active; HEK 293 viability, ATP luminescence (CellTiter-Glo), 48-72 h; further: nearly all actives have a fitted effect of over 60% in size
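Read-out: CellTiter-Glo ATP luminescence. Cells: HEK 293, 250 cells/well. Exposure: 48 or 72 hr, 37 degree Celsius.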
3T3 cytotox – kills NIH 3T3 cells. NIH 3T3 viability, CellTiter-Glo ATP luminescence, 48-72 h. Potency, µM (highest dose often 96.7 µM), for inactives: top-dose activity change, negative = cytotoxicity, most hits filed as inhibitors. 4.3% of 94,000 active. AID 1345082; further: nearly all actives have a fitted effect of over 55% in size
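Viability of NIH 3T3 cells after 48 or 72 hr compound treatment at 37 °C was assessed by CellTiter-Glo, with luminescence imaged following a 10 min room-temperature step.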
* = called active by the depositor; i = inactive; ? = inconclusive; / = not tested or not shown; [ ] = dose if it differs, or a comment. Unless noted, the call rests on the fitted dose curve; in most records, active means well fitted curve in the direction sought with a large enough effect; inconclusive means small, poorly fitted or top-dose-only effect, or another doubt; inactive means no such curve, though single readings can be large; an effect the other way counts as inactive or inconclusive. On the % scale 0 is the no-effect control and ±100 the full control effect; potency means the concentration at half of the fitted maximal effect.

SMILES	Luciferase inh	hNpr1 antagonist	HEK293 tox	3T3 cytotox
Cc1nc(-c2ccccc2)cc([C@H]2CN3CC[C@H]2C[C@@H]3CN(Cc2ccco2)Cc2ccco2)n1	i	-16%	?	22µM*
Cc1ccc(C)c(S(=O)(=O)N2[C@H]3CC[C@@H]2c2cnc(-c4ccccc4)nc2C3)c1	i	?	-41%	-17%
O=C1NC2(CCN(Cc3ccncc3)C2)Oc2ccccc21 (stereo not given)	i	0%[70.6 µM]	-13%[172 µM]	-19%[138 µM]
COC[C@H]1C[C@@H](NCc2cn(C)c3ccccc23)[C@H](O)[C@@H]1O	i	-15%[70.6 µM]	-14%[172 µM]	-15%[138 µM]
Cn1nc(C2CCCCC2)cc1[C@H]1CN2CC[C@H]1C[C@@H]2CO	i	0%[70.6 µM]	?	?
O=C1NC2(CCCN(Cc3ccncc3)C2)COc2ccccc21 (stereo not given)	i	-18%[70.6 µM]	71µM*	32µM*
Cc1ccc(CN2C[C@@H]3C(C(N)=O)=NO[C@@H]3C2)nc1	i	8%[70.6 µM]	-9%[230 µM]	112µM*
COc1ccc(C(=O)NC[C@H]2C[C@@H]3CCN2C[C@@H]3c2cc(-c3cccs3)nn2C)cc1	i	-3%	?	?
Cc1ccc(C(=O)NC[C@H]2C[C@@H]3CCN2C[C@@H]3c2cc(-c3ccccc3Br)nc(C)n2)cc1	i	-5%	?	?
Cc1nc(-c2ccco2)cc([C@H]2CN3CC[C@H]2C[C@@H]3CNC(=O)NC2CCCCC2)n1	i	1%[70.6 µM]	?	100µM*
CC(C)CN1Cc2ccccc2-n2ccnc2C12CCN(C(=O)c1ccoc1)CC2	i	-21%	?	?
CCOC(=O)[C@@H]1[C@H]2c3ccccc3N(CCOC)C(=O)[C@H]2N(C(=O)C2CCC2)[C@@H]1c1ccccc1	/	/	50µM*	?
CCOCC(=O)N1CCC2(CC1)c1nccn1-c1ccccc1CN2CC(C)C	i	-4%	?	i
CC(C(N)=O)N1CCC2(CC1)C(=O)N(C)c1ccccc12 (stereo not given)	i	18%	2%	0%
Cc1nc(-c2ccccc2Br)cc([C@H]2CN3CC[C@H]2C[C@@H]3CNC(=O)c2ccc(C(C)(C)C)cc2)n1	i	-12%	10µM*	25µM*
COc1cccc(CC(=O)N2[C@H]3CC[C@@H]2c2cnc(C)nc2C3)c1	i	0%	3%	0%
CC[C@H]1CN2CC[C@H]1C[C@@H]2CNCc1cccs1	i	1%[70.6 µM]	-20%[230 µM]	-15%[174 µM]
Cc1ccsc1C(=O)N1CCC2(CC1)NCc1ccccc1-n1ccnc12	i	-9%	-17%	28µM*
Cc1cccc(NC(=O)N2[C@H]3CC[C@@H]2c2cnc(-c4ccccc4)nc2C3)c1	i	-29%	40µM*	?
COc1cc2c(cc1Oc1ccccc1)NC(=O)C21CCN(c2nccs2)CC1	i	-26%[70.6 µM]	?	-13%[138 µM]
CC[C@H]1CN2CC[C@H]1C[C@@H]2CNC(=O)c1ccc2ccccc2c1	i	-12%[70.6 µM]	?	?
COc1ccc(NC(=O)N2[C@H]3CC[C@@H]2c2cnc(-c4ccc(F)cc4)nc2C3)c(OC)c1	i	-2%	-6%	-28%
CC(C)c1ccc(NC(=O)OC[C@H]2C[C@@H]3CCN2C[C@@H]3c2cc(C3CCCCC3)nn2C)cc1	i	-19%	14µM*	22µM*
Cc1nc(-c2ccccc2Br)cc([C@H]2CN3CC[C@H]2C[C@@H]3CNC(=O)c2ccc(N(C)C)cc2)n1	i	-8%	28µM*	?
CN(C)c1ccc(C(=O)NC[C@H]2C[C@@H]3CCN2C[C@@H]3CN2CCc3ccccc3C2)cc1	i	-26%[70.6 µM]	89µM*	32µM*
SMILES	Luciferase inh	hNpr1 antagonist	HEK293 tox	3T3 cytotox
O=[N+]([O-])c1ccc(Cl)nc1N1CC2CCC(C1)N2CC(F)(F)F	/	/	40µM*	?
CCCNC(=O)OC[C@H]1C[C@@H]2CCN1C[C@@H]2c1cc(-c2ccc(F)cc2)nn1C	i	-9%[70.6 µM]	?	?
O=C(c1ccccc1)N1C[C@@H]2C[C@H](C1)c1c(-c3cncnc3)ccc(=O)n1C2	i	0%[70.6 µM]	2%[172 µM]	3%[174 µM]
O=C(Cc1ccc(Cl)nc1)N1CCN(CCCn2nc3n(c2=O)CCCC3)CC1	/	/	3%	-15%
O=C(Nc1ccc2n(c1=O)C[C@H]1C[C@@H]2CN(Cc2ccc(F)cc2)C1)c1cccs1	?	?	25µM*	?
CC(C)CN1Cc2ccccc2-n2ccnc2C12CCN(C(=O)c1cccc(F)c1)CC2	i	-18%	35µM*	?
FC(F)(F)CN1C2CCC1CN(c1nnc(Cl)c3ccccc13)C2	/	/	79µM*	?
Cc1cccc(OCC(=O)N2CC(N(Cc3ccncc3)CC(C)C)C2)c1	/	/	?	-28%
COc1cc2c(cc1Oc1ccccc1)NC(=O)C21CCN(C(=O)c2cccc(O)c2)CC1	i	-17%	45µM*	?
CSc1cccc(NC(=O)NC[C@H]2C[C@@H]3CCN2C[C@@H]3CN2CCC(Cc3ccccc3)CC2)c1	i	3%	?	25µM*
CN(CCc1ccccn1)C[C@H]1CN2CC[C@H]1C[C@@H]2CNC(=O)Nc1ccccc1	i	-1%[70.6 µM]	i	-7%[174 µM]
CC[C@H]1CN2CC[C@H]1C[C@@H]2CNC(=O)c1ccc(-c2ccccc2)cc1	i	2%[70.6 µM]	89µM*	?
Cc1ccccc1-c1ccc2n(c1=O)C[C@H]1C[C@@H]2CN(C(=O)c2cnccn2)C1	i	1%[70.6 µM]	89µM*	-1%[174 µM]
CCN(CC)C[C@H]1CN2CC[C@H]1C[C@@H]2CNS(=O)(=O)c1ccc(Cl)cc1	i	2%[70.6 µM]	?	71µM*
O=C(O)C1=NOC2CN(Cc3cccnc3)CC12 (stereo not given)	/	/	i	i
CCC(CC)c1cc([C@H]2CN3CC[C@H]2C[C@@H]3CNC(C)=O)nc(-c2ccncc2)n1	i	?	100µM*	45µM*
CC(C)CN1Cc2ccccc2-n2ccnc2C12CCN(C(=O)c1ccn[nH]1)CC2	i	-15%	40µM*	-26%
O=C1NCCCCCCN(Cc2ccncc2)[C@@H]2CN(C(=O)COc3ccc(F)cc3)CC[C@@H]12	i	7%	-5%	35µM*
CN1Cc2ccccc2-n2ccnc2C12CCN(C(=O)c1cccc(C(F)(F)F)c1)CC2	i	1%	?	-17%
CC[C@H]1CN2CC[C@H]1C[C@@H]2CNCc1ccc(C(F)(F)F)cc1	i	-1%[70.6 µM]	?	89µM*
COc1ccccc1N1CCN(C(=O)[C@H]2CN3CCC2C[C@@H]3Cn2cc(-c3ccccc3)nn2)CC1 (stereo not given in full)	i	3%	45µM*	-29%
O=c1cccc2n1CC1CC2CN(Cc2cc3n(n2)CCNC3)C1 (stereo not given)	i	1%	-5%	-12%
CCOC(=O)[C@@H]1[C@H]2c3ccccc3N(C)C(=O)[C@H]2N(C(=O)c2cccs2)[C@@H]1c1ccccc1	/	/	79µM*	?
COc1ccc(NC(=O)NC[C@H]2C[C@@H]3CCN2C[C@@H]3c2cc(C3CCCC3)nn2C)cc1	i	-8%	?	?

Source: PubChem BioAssay
